Measurements taken from PubChem BioAssay AID588689 (Southern Research Specialized Biocontainment Screening …, 2011).
About 1,000 (0.29%) of roughly 340,000 compounds were called active. Rule as the data show it: inconclusive = inhibition above about 29% without an active follow-up result; inactive = below that. These entries were drawn from the full list. Results with a measured potency or affinity are listed apart.

Target: Genome polyprotein (Dengue virus type 2 (strain 16681-PDK53)) (UniProt P29991)
Assay: flavivirus cap methylation enzyme inhibition – biochemical, confirmation dose response, primary screen (AID 588689)
Settings: Dengue-2 NS5 methyltransferase capping enzyme assay, at 25 µM, stronger effect = higher value
[1] = measured here: pilot screen replicate inhibition

Sequence of Genome polyprotein (Dengue virus type 2 (strain 16681-PDK53)) (P29991 whole entry, looked up): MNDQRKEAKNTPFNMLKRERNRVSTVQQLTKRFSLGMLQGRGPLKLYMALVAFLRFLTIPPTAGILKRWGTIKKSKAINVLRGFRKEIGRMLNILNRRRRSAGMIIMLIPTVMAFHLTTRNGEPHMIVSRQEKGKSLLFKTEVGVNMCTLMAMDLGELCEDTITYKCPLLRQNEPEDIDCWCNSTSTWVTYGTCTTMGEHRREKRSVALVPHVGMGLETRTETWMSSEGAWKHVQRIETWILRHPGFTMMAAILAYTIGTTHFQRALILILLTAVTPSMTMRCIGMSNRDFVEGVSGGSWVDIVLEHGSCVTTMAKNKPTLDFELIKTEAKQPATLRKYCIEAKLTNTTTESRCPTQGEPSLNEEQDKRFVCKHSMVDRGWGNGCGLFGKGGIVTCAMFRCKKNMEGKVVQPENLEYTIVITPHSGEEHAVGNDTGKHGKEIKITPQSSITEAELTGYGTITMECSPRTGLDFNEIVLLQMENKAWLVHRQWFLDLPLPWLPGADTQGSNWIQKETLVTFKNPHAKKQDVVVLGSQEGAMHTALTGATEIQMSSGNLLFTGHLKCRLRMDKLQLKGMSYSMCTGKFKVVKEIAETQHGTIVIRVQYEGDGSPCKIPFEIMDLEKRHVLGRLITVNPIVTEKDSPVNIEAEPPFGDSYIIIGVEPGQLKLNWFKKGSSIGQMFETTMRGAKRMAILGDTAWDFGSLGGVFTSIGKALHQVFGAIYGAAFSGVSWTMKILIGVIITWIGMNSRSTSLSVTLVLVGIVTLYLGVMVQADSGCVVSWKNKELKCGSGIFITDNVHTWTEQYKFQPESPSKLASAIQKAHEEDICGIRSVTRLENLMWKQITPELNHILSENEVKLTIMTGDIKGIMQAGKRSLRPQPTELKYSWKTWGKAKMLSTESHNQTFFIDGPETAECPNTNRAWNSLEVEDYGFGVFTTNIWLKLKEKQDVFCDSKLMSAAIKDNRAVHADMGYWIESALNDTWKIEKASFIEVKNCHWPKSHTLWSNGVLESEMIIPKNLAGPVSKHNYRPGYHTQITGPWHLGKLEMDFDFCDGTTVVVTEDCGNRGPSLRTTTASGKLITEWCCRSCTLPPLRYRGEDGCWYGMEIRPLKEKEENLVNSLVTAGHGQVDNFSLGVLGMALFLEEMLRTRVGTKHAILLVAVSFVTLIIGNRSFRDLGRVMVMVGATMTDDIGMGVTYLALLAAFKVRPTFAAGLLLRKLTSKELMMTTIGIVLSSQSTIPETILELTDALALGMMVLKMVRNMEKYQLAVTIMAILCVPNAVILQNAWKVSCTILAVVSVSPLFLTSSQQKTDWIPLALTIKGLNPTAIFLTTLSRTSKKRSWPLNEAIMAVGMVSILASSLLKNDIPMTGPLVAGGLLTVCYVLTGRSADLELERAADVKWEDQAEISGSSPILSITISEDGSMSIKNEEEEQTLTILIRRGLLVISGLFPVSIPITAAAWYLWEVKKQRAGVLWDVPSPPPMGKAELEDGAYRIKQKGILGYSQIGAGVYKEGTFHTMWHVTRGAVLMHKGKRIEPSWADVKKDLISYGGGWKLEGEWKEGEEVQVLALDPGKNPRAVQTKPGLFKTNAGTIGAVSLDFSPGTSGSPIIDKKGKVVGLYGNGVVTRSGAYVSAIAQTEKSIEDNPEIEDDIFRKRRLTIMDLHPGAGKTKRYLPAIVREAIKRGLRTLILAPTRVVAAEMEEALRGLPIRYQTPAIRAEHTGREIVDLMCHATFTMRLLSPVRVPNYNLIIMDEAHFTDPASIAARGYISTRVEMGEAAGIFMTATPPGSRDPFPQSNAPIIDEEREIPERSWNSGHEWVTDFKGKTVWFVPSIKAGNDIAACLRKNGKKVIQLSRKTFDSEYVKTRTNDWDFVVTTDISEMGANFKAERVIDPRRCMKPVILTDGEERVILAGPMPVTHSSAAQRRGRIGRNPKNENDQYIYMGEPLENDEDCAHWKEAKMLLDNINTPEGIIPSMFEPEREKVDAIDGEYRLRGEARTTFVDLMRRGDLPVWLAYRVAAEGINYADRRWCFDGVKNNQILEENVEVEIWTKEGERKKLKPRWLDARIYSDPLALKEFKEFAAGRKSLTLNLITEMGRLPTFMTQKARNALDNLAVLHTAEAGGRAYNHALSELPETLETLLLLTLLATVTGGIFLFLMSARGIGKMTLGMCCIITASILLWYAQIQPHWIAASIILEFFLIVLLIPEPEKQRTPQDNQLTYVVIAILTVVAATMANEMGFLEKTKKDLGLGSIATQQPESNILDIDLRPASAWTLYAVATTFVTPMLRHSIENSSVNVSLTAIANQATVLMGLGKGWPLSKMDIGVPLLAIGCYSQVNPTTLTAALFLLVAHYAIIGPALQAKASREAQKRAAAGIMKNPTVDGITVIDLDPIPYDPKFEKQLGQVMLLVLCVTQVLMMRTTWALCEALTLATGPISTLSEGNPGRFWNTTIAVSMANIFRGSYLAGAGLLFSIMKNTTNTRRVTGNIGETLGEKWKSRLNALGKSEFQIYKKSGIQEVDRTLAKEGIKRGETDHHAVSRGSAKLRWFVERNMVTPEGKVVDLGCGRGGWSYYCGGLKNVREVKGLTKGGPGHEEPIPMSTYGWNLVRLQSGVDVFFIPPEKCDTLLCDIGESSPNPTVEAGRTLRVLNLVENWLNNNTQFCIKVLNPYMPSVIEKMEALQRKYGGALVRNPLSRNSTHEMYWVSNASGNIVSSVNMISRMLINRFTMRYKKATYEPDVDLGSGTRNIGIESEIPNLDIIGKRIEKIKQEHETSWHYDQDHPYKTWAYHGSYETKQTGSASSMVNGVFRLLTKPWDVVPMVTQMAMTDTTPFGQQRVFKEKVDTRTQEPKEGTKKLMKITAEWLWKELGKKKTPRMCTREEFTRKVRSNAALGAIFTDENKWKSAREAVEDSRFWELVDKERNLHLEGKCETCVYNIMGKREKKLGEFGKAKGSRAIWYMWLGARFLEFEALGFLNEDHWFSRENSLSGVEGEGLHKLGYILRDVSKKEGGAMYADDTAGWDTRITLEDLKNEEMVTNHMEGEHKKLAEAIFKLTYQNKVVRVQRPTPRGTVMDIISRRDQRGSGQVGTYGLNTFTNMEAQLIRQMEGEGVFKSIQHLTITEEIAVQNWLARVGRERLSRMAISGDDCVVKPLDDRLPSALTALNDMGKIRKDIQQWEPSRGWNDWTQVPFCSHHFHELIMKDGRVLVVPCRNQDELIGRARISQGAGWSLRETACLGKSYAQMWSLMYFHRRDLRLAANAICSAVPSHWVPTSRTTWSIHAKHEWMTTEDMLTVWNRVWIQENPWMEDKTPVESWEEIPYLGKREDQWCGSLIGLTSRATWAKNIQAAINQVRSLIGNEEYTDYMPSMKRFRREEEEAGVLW

Compound: O=C(CSc1nnc2ccccn12)NC(=O)c1cccc([N+](=O)[O-])c1
- inhibition: -2.72% (inactive)

Compound: Cc1nc(NN)nc(NCc2ccccc2)n1
- inhibition: -1.54% (inactive)

Compound: CC[C@H]1c2[nH]c3ccccc3c2C[C@@H]2C(=O)N(c3ccc(F)cc3)C(=O)N21
- inhibition: 0% (inactive)

Compound: Cc1ccc(C(=O)NNC(=O)C2CSC3(C)CCC(=O)N23)cc1 (stereo unspecified)
- inhibition: 5.19% (inactive)

Compound: CC(=O)Nc1c(O)nc(SCC(=O)Nc2nnc(SCc3ccccc3)s2)[nH]c1=O
- inhibition: 3.91% (inactive)

Compound: Cc1cc(=O)[nH]c(SCC(=O)Nc2nnc(SCc3ccccc3)s2)n1
- inhibition: -1.48% (inactive)

Compound: COc1cccc(CN2CCNC(=O)C2CC(=O)NCCc2ccccn2)c1 (stereo unspecified)
- inhibition: -3.12% (inactive)

Compound: Cc1occc1C(=O)Nc1cnn(CCCC(=O)O)c1
- inhibition: 0.32% (inactive)

Compound: O=C(CC(=O)NN=C1CCCCCC1)NCc1cccnc1
- inhibition: -7.12% (inactive)

Compound: CCOc1ccc(/C=C2\SC(=S)N(CCC(=O)O)C2=O)cc1
- inhibition: 10.9% (inactive)

Compound: COc1cc(/C=C2\SC(=S)N(CC(=O)O)C2=O)ccc1OC(=O)c1ccco1
- inhibition: -6.52% (inactive)

Compound: COc1cc(/C=C2/SC(=S)N(CC(=O)O)C2=O)ccc1OC(=O)c1ccco1
- inhibition: -8.15% (inactive)

Compound: CCOc1cc(/C=C2/SC(=S)N(Cc3ccccc3)C2=O)ccc1O
- inhibition: -16.7% (inactive)

Compound: CCn1c(O)c(/C=C2\C=NN=C2c2ccccc2)sc1=S
- inhibition: 1.56% (inactive)

Compound: Cc1ccc(C2=NN(C(=O)CCC(=O)O)C(c3ccc4c(c3)OCO4)C2)cc1 (stereo unspecified)
- inhibition: -1.55% (inactive)

Compound: COc1ccc(CNC(=O)CN(Cc2ccccc2F)C(=O)c2csnn2)cc1
- inhibition: -7.27% (inactive)

Compound: CCc1cccc2c1NC(=O)C21N2CCCC2C(C(=O)c2ccc3ccccc3c2)C12C(=O)Nc1ccccc12 (stereo unspecified)
- inhibition: -10.4% (inactive)

Compound: Cc1c(Cl)cccc1NC(=O)CC1Sc2ccccc2NC1=O (stereo unspecified)
- inhibition: -2.59% (inactive)

Compound: CCN(CC)c1ccc(C(=O)O)cc1
- inhibition: -2.67% (inactive)

Compound: O=C(O)c1ccc(C(=O)C(=O)c2ccccc2)cc1
- inhibition: -3.83% (inactive)

Compound: O=C(Oc1ccc(/C=N/NC(=O)c2ccccn2)cc1)c1cccc(F)c1
- inhibition: 0.65% (inactive)

Compound: O=S(=O)(c1ccccc1)c1nc(-c2ccc(F)cc2)oc1NCC1CCCO1 (stereo unspecified)
- inhibition: -1.48% (inactive)

Compound: CC(C)NC(=O)C(=O)Nc1ccc2c(c1)N(S(=O)(=O)c1cccs1)CCC2
- inhibition: 2.2% (inactive)

Compound: c1coc(Cn2c(-c3ccco3)nc3ccccc32)c1
- inhibition: -8.81% (inactive)

Compound: CCn1c(-c2ccco2)nc2ccccc21
- inhibition: -5.14% (inactive)

Compound: O=C(CCc1nc(-c2ccc(Cl)cc2)no1)NCc1ccccc1CN1CCOCC1
- inhibition: 1.12% (inactive)

Compound: O=C(C=Cc1cccc(Cl)c1)c1ccccc1
- inhibition: -41.2% (inactive)

Compound: CN(C)c1ccc(/C=C(\C#N)C(=O)c2ccccc2)cc1
- inhibition: -80.6% (inactive)

Compound: CNC(=S)N(CCN(C)C)Cc1cc2cc3c(cc2[nH]c1=O)OCO3
- inhibition: -3.53% (inactive)

Compound: Cn1c(=O)cc(N)n(-c2ccccc2)c1=O
- inhibition: 1.3% (inactive)

Compound: O=C1c2ccccc2COc2ccc(O)cc21
- inhibition: 4% (inactive)

Compound: Cc1ccnc(N2CCC(C(=O)Nc3ccc4c(c3)CCC4)CC2)n1
- inhibition: -1.37% (inactive)
- inhibition [1]: -2.12%

Compound: CCc1nnc(NC(=O)CSc2nc(-c3ccc(OC)cc3)ns2)s1
- inhibition: -9.71% (inactive)

Compound: CCN(CC)c1ccc(C(=O)c2ccccc2C(=O)O)c(O)c1
- inhibition: 8.17% (inactive)
- inhibition [1]: 6.25%

Compound: CN(C)c1ccc(C(=O)c2ccccc2C(=O)O)c(O)c1
- inhibition: -0.81% (inactive)

Compound: Cc1nc(N)nc(N(C)c2ccccc2)c1Br
- inhibition: 3.09% (inactive)

Compound: O=C(COC(=O)C1CCN(S(=O)(=O)c2cccc3cccnc23)CC1)c1ccc([N+](=O)[O-])cc1
- inhibition: -7.6% (inactive)

Compound: O=S(=O)(Cc1ccccc1)N1CCN(Cc2ccc(F)cc2Cl)CC1
- inhibition: -4.55% (inactive)

Compound: COc1cc(C(c2c(C)[nH][nH]c2=O)c2c(C)[nH][nH]c2=O)cc(OC)c1OC
- inhibition: 1.7% (inactive)

Compound: COc1ccc(N=C(c2ccccc2)c2c(C)[nH]n(-c3ccccc3)c2=O)c(OC)c1
- inhibition: -10.3% (inactive)

Compound: COc1ccc(C(C[N+](=O)[O-])c2c(C)[nH]n(-c3ccccc3)c2=O)cc1 (stereo unspecified)
- inhibition: -13.7% (inactive)

Compound: COc1ccc(C(c2c(C)n(C)n(-c3ccccc3)c2=O)c2c(C)n(C)n(-c3ccccc3)c2=O)cc1OC
- inhibition: -2.72% (inactive)

Compound: Nc1nccc(/C=C/c2c(Cl)cccc2Cl)n1
- inhibition: -5.43% (inactive)

Compound: Cn1c(=O)c2c(SCc3ccccc3)nc(C3CC3)nc2n(C)c1=O
- inhibition: -11.1% (inactive)

Compound: CC(C)(C)OC(=O)C[C@H]1C/C=C\C[C@@H](CC(=O)N(CCO)Cc2ccccc2)C(=O)N[C@@H](Cc2ccccc2)COC1=O
- inhibition: 1.65% (inactive)

Compound: CCOC(=O)C1CCN(C(=O)C2CCN(S(=O)(=O)c3ccc4c(c3)CC(C)N4C(C)=O)CC2)CC1 (stereo unspecified)
- inhibition: 2.72% (inactive)

Compound: O=C(C1CCN(Cc2ccc(Cl)cc2)CC1)N1CCN(C(c2ccccc2)c2ccccc2)CC1
- inhibition: -2.91% (inactive)

Compound: O=C(O)c1ccc2c(c1)C(=O)N(c1ccc(Nc3ccccc3)cc1)C2=O
- inhibition: 7.94% (inactive)

Compound: O=C(O)c1ccc2c(c1)C(=O)N(c1cccc(C(=O)/C=C/c3ccccc3)c1)C2=O
- inhibition: -7.15% (inactive)

Compound: O=C(c1ccccc1)c1ccccc1
- inhibition: -1.45% (inactive)

Compound: O=C(c1ccccc1)c1ccccc1C(=O)c1ccccc1
- inhibition: 1.31% (inactive)

Compound: Cc1ccc(CN2[C@@H]3c4ccccc4C[C@@H]3OCCS2(=O)=O)cc1
- inhibition: -4.81% (inactive)

Compound: O=C(NCCc1ccccc1)c1cnc2ccccn2c1=O
- inhibition: 1.36% (inactive)

Compound: COc1cc(CCNC2=CC(=O)c3ncccc3C2=O)ccc1O
- inhibition: -6.94% (inactive)

Compound: O=C1c2ccccc2-c2cccnc21
- inhibition: -0.66% (inactive)

Compound: CCOC(=O)CC1=NN(c2ccccc2)C(=O)/C1=C\c1ccc(N(C)C)cc1
- inhibition: 13.3% (inactive)

Compound: COc1ccc(C2=NN(c3ccccc3)C(=O)/C2=C\c2ccc(O)c(OC)c2)cc1
- inhibition: 8.85% (inactive)

Compound: COC(=O)CC1=NN(c2ccc(OC)cc2)C(=O)/C1=C\c1ccc(Cl)cc1
- inhibition: -4.74% (inactive)

Compound: COc1ccc(/C=C2/C(=O)N(c3cccc(F)c3)N=C2C)c(OC)c1
- inhibition: 16.7% (inactive)
